Compounds without any hit were thinned out: in the full panel of roughly 79,000, 15% have a hit. Cut-off read from the data, not from the text of the source: active = growth inhibition above about 70%; inactive = the rest.
Experiments:
[1] = NCI Yeast Anticancer Drug Screen. Data for the rad50 strain (AID 155);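 note: 0% = growth of vehicle-only cultures of the same strain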; settings: S. cerevisiae rad50 strain growth inhibition; at 50.0 µM; hits give high values
Method in brief: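 Yeast carrying a defined DNA repair defect were exposed to test compounds, and growth was compared with vehicle-treated controls to give percent inhibition.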

[2] = NCI Yeast Anticancer Drug Screen. Data for the mec2-1 strain (AID 157); settings: S. cerevisiae mec2-1 strain, at 50.0 µM, hits give high values
Method in brief: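 Each compound was tested on mec2-1 yeast, a strain altered in DNA damage repair or cell cycle control. Growth inhibition is reported relative to vehicle.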

[3] = NCI Yeast Anticancer Drug Screen. Data for the sgs1 mgt1 strain (AID 161);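 note: 0% = growth of cultures given vehicle only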; settings: S. cerevisiae sgs1 mgt1 strain, at 50.0 µM, hits give high values
Method in brief: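 Genetically altered yeast, compound exposure, growth inhibition relative to vehicle.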

[4] = NCI Yeast Anticancer Drug Screen. Data for the cln2 rad14 strain (AID 165);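 note: 0% = growth equal to vehicle treated cultures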; settings: S. cerevisiae cln2 rad14 strain, at 50.0 µM, hits give high values
Method in brief: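 Test compounds were added to cln2 rad14 yeast cultures; inhibition of growth was then determined by comparison with vehicle treatment.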

[5] = NCI Yeast Anticancer Drug Screen. Data for the bub3 strain (AID 167); settings: S. cerevisiae bub3 mutant strain, at 50.0 µM, hits give high values
Method in brief: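 Compounds were applied to a genetically altered yeast strain carrying a cell-cycle control defect. Growth inhibition was scored against vehicle-treated controls.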

[6] = NCI Yeast Anticancer Drug Screen. Data for the mlh1 rad18 strain (AID 175); settings: S. cerevisiae mlh1 rad18 strain growth inhibition; at 50.0 µM; hits give high values
Method in brief: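 Inhibition values reflect reduced growth of mutant yeast versus vehicle-treated controls following compound exposure; the mutations affect DNA damage repair.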

Measured: growth inhibition

CCCCCCSC#N
inactive: [1] 34.8% | [2] 13.9% | [3] -8.75% | [4] 18.1% | [5] 15.2% | [6] 7.05%

CCCCCCC(=O)/C=C/c1ccc(Cl)cc1
inactive: [1] 11.9% | [2] -22.1% | [3] -3.1% | [4] -6.5% | [5] 16.2% | [6] -15.6%

Cc1c(N/C=C(\C#N)C(=O)c2ccc(Cl)cc2)c(=O)n(-c2ccccc2)n1C
inactive: [1] -8.15% | [2] 6.6% | [3] -7.25% | [4] 27.2% | [5] 2.35% | [6] 30.9%

CN[C@H]1CCc2cc(OC)c(OC)c(OC)c2-c2ccc(O)c(=O)cc21
inactive: [1] 23.8% | [2] -9.45% | [3] 24.8% | [4] -43.5% | [5] 0.3% | [6] 29.7%

CCCCCCC(O)CCCCCC
inactive: [1] 27.4% | [2] -16.4% | [3] 26.4% | [4] -24.6% | [5] 21.5% | [6] -12.3%

Clc1ccc(-c2nc3ccccc3cc2N2CCCCC2)cc1
inactive: [1] 26.4% | [2] 1.45% | [3] 12.3% | [4] -38.5% | [5] -1.15% | [6] -7.7%

N#CC(C#N)=NO (tested in a mixture with another compound)
inactive: [1] 11.8% | [2] 6.6% | [3] -7.7% | [4] -0.75% | [5] 5.3% | [6] 5.75%

CCCn1cc2c(=O)[nH]c(SC)nc2n1
inactive: [1] -4.95% | [2] -20.8% | [3] -1.35% | [4] -13.1% | [5] -12.7% | [6] 10.8%

CCN(CC)CCCC(C)Nc1nccc(/C=C/c2ccc(Cl)cc2)n1 (stereo not drawn)
inactive: [1] 9.9% | [2] 16.3% | [3] 28.9% | [4] -1.1% | [5] 14% | [6] 41.7%

O=C1C(=C(c2ccccc2)N2CCCCC2)C(=O)c2ccccc21
inactive: [1] 14.9% | [2] -3.6% | [3] 15.1% | [4] -7.75% | [5] 19.3% | [6] 3.2%

NC(=O)SCCC(N)C(=O)O (stereo not drawn)
inactive: [1] 8.4% | [2] 27.5% | [3] 3% | [4] 12.7% | [5] 17.9% | [6] -4.9%

NC(=O)C(NN=C1c2ccccc2-c2ccccc21)(c1ccccc1)c1ccccc1
inactive: [1] 41% | [2] -0.2% | [3] 28% | [4] 42.8% | [5] 0.05% | [6] 18.7%

COc1nc2c(c(O)c(C)c(=O)n2OC2OC(COC(C)=O)C(OC(C)=O)C(OC(C)=O)C2OC(C)=O)c(=O)n1C (stereo not drawn)
inactive: [1] -2.1% | [2] -15.8% | [3] 7.95% | [4] -7.75% | [5] 0.45% | [6] 2.3%

O=C(NCc1cccs1)OC1CC2CCC1C2 (stereo not drawn)
inactive: [1] 1.6% | [2] -7.45% | [3] 10.8% | [4] -14.8% | [5] -8% | [6] 20.4%

CCCN(C(=O)c1ccccc1)C(C#N)c1ccc(C(C#N)N(CCC)C(=O)c2ccccc2)cc1 (stereo not drawn)
inactive: [1] 7% | [2] 1.2% | [3] -24.4% | [4] -10.9% | [5] -11.8% | [6] -32.5%

O=C(OCc1ccccc1)C1(O)CCCCC1
inactive: [1] -5.6% | [2] -16.2% | [3] -6.25% | [4] -2.7% | [5] -5% | [6] -7.4%

CCCc1cccc[n+]1CC(=O)c1ccccc1
inactive: [1] 5.65% | [2] 11.1% | [3] 4.95% | [4] -51.5% | [5] 25.4% | [6] -1.65%

CNC(CCNCCc1ccccc1)CNCCc1ccccc1 (stereo not drawn)
inactive: [1] 44.1% | [2] 4.8% | [3] 22.8% | [4] 3.85% | [5] 5.7% | [6] 22.2%

CC1(CO)C(O)CCC2(C)C1C(O)CC1CC3CC12CCC3(O)CO (stereo not drawn)
inactive: [1] -12.8% | [2] -17.9% | [3] 1.3% | [4] -0.8% | [5] -21.1% | [6] -22.1%

O=C(O)CCC(=O)NNc1nc2ccccc2s1
inactive: [1] 22.1% | [2] 2% | [3] 29.1% | [4] 19.8% | [5] -13.2% | [6] 44.4%

COC1OC(COC(=O)c2ccc([N+](=O)[O-])cc2)C(O)C1SC#N (stereo not drawn)
inactive: [1] 43.5% | [2] -2.3% | [3] 41.3% | [4] -10.1% | [5] 13.2% | [6] 42.8%

NC(N)=NCCCC(O)C(=O)O (stereo not drawn)
inactive: [1] -10.6% | [2] -11.8% | [3] -6.85% | [4] -2.95% | [5] 2.25% | [6] 0.85%

CC1OC(OC2C(OC(=O)[C@]34CCC(C)(C)C[C@H]3C3=CC[C@@H]5[C@@]6(C)CC[C@H](OC7OC(CO)C(O)C(O)C7OC7OC(CO)C(O)C(O)C7O)C(C)(C)[C@@H]6CC[C@@]5(C)[C@]3(C)CC4)OCC(O)C2O)C(O)C(O)C1OC1OCC(O)C(O)C1O (stereo partly drawn)
inactive: [1] -24.8% | [2] -41.2% | [3] -44.5% | [4] -33.8% | [5] -32.8% | [6] -23.1%

NC(=O)NCP(=O)(CNC(N)=O)CNC(N)=O
inactive: [1] -20% | [2] -7.3% | [3] -4.25% | [4] -20.4% | [5] 32.8% | [6] 4.95%

N#Cc1nnn(-c2ccccc2)n1
inactive: [1] 24.2% | [2] 13.5% | [3] 2.9% | [4] -15.7% | [5] 4% | [6] 22.5%

CCc1ccc(C(=O)O)o1
inactive: [1] -9% | [2] -12.1% | [3] -7.35% | [4] 7.8% | [5] 12.7% | [6] 12.3%

OCc1ccccc1CC(O)c1ccccc1 (stereo not drawn)
inactive: [1] -23.7% | [2] -17.3% | [3] -20.2% | [4] -4.65% | [5] 0.05% | [6] -59.4%

CCCC(=O)OCC(C)(C)CC(C)C
inactive: [1] -9.55% | [2] -57.9% | [3] -10.5% | [4] -5.55% | [5] -14.5% | [6] -24.4%

CCC1NC(N=Nc2ccc([N+](=O)[O-])cc2)(P(=O)(OC(C)C)OC(C)C)OC1=O (stereo not drawn)
inactive: [1] 44.5% | [2] -43.5% | [3] 16.1% | [4] -15.8% | [5] 17.5% | [6] 10.8%

CCCCNCCCC(C(=O)O)c1ccccc1 (stereo not drawn)
inactive: [1] 2.1% | [2] -3.4% | [3] 3.8% | [4] -10.3% | [5] -35.2% | [6] 6.75%

Cc1cc[n+](-c2nc3c([O-])n(C)c(=O)n(C)c-3n2)cc1
inactive: [1] 0.65% | [2] 10.6% | [3] 6% | [4] -40.2% | [5] 8.95% | [6] 19.4%

Nc1nc(SCc2ccccc2[N+](=O)[O-])c2[nH]cnc2n1
inactive: [1] 29.2% | [2] 22.2% | [3] 16.2% | [4] 14.1% | [5] 45.4% | [6] 34%

CCOC(=O)NC(=O)c1cn(C2OC(COC(=O)CCCCCCCCC(=O)OCC3OC(n4cc(C(=O)NC(=O)OCC)c(=O)[nH]c4=O)C4OC(C)(C)OC34)C3OC(C)(C)OC32)c(=O)[nH]c1=O (stereo not drawn)
inactive: [1] -42.9% | [2] -39.5% | [3] -27.9% | [4] 10.9% | [5] -16.1% | [6] -24.9%

COC(=O)c1ccccc1-c1ccccc1C(=O)OC
inactive: [1] 7.75% | [2] 18.1% | [3] 10.8% | [4] 25.8% | [5] 15.4% | [6] 13.7%

O=[N+]([O-])c1ccc(C[N+]2(CCC[N+]3(Cc4ccc([N+](=O)[O-])cc4)CCCC3)CCCC2)cc1
inactive: [1] -1.6% | [2] -18.2% | [3] -2.1% | [4] 10.7% | [5] 8.75% | [6] 2.3%

CC(C)(C)OC(=O)CC(O)c1ccccc1 (stereo not drawn)
inactive: [1] 3.8% | [2] -2.9% | [3] 3.65% | [4] -2.45% | [5] -3.7% | [6] 20.8%

CCCC(=O)c1ccc(O)cc1
inactive: [1] 4.65% | [2] 3.45% | [3] -6.2% | [4] -12.6% | [5] 4.05% | [6] 0.2%

CC(=O)NC(CCc1ccccc1)C(=O)O (stereo not drawn)
inactive: [1] 16.1% | [2] 32.4% | [3] 0.9% | [4] 24.9% | [5] 40.8% | [6] 13.8%

From PubChem BioAssay (NCI)
